Compound activity: PubChem, National Center for Advancing Translational Sciences (NCATS)
HP1b chromo inh: HP1-beta chromodomain-methylated histone interaction inhibition; P83916; AlphaScreen HP1-beta / biotin-H3K9me3 peptide binding; Potency, µM (highest dose often 114 µM), without a hit: at the top dose activity change, negative = inhibition, most hits filed as inhibitors; actives 0.56% (n = 390,000); AID 540317; note: nearly all actives have a fitted effect of over 70% in size
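AlphaScreen: HP1-beta (50 nM) preformed 30 min with biotin-H3(1-18)K9me3 peptide (50 nM) in PBS pH 7.4, 0.01% Tween-20. Compound added for 30 min at RT, then streptavidin donor/nickel chelate acceptor beads (10 ug/mL) for 30 min.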
VDR inh: blocks the human vitamin D receptor. VDR-SRC2-3 peptide fluorescence polarization, 2 h. Potency, µM, for the others: max response, negative = inhibition, usual class: inhibitors. actives 0.93% (n = 400,000). AID 504847; note: % is set by controls: 0 for no effect and ±100 for the full control effect
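FP read-out; VDR + SRC2-3 coactivator peptide; 23 nl compound by pintool; 2 h RT incubation; reagents held at 4 deg C, protected from light.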
JMJD2A Tudor: JMJD2A Tudor domain (human) inhibition. Potency, µM (titrated, usually from 114 µM), for the others: at the highest dose activity change, negative = inhibition, usual class: inhibitors. actives 4.4% (n = 390,000). O75164. AID 504339. AlphaScreen JMJD2A-Tudor / H3K4me3 peptide binding; note: % is set by controls: 0 for no effect and ±100 for the full control effect; nearly all actives have a fitted effect of over 50% in size
G9a inh: G9a (human) methyltransferase inhibition | Q96KQ7 | G9a H3K9 monomethylation, AlphaScreen, 2 h | Potency, µM (series often up to 102 µM), without a hit: at the top dose activity, negative = inhibition, hits mostly inhibitors | actives 8.8% (n = 350,000); note: % is set by controls: 0 for no effect and ±100 for the full control effect; nearly all actives have a fitted effect of over 75% in size
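Quantitative HTS format: methyltransferase activity on a biotin-tagged H3K9 peptide is measured by AlphaScreen, using a rabbit anti-monomethyl-H3K9 antibody with streptavidin donor and anti-IgG acceptor beads. Final levels are 20 nM enzyme, 500 nM peptide, 20 uM SAM; 2 h RT.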
PLK1 PBD block: PLK1 (human) polo-box domain binding inhibition; P53350; Plk1 PBD binding of FITC phosphopeptide, fluorescence polarization; Potency, µM, inactives show max response, negative = inhibition, hits mostly inhibitors; actives 2.8% (n = 360,000); AID 720504; note: series mostly up to about 57 µM; % is set by controls: 0 for no effect and ±100 for the full control effect; nearly all actives have a fitted effect of over 65% in size
BAZ2B inh: inhibitors of human BAZ2B bromodomain; Potency, µM (titrated, usually from 114 µM), inactives show at the highest dose activity change, negative = inhibition, actives largely listed as inhibitors; Q9UIF8; AlphaScreen BAZ2B-H3K14Ac peptide displacement; actives 4.4% (n = 360,000); note: % is set by controls: 0 for no effect and ±100 for the full control effect; nearly all actives have a fitted effect of over 60% in size
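BAZ2B 50 nM plus b-H3(5-23)K14Ac 50 nM, PBS pH 7.4/0.01% Tween-20, 30 min RT; compound added (max 110 uM), 30 min RT; streptavidin donor/Ni-chelate acceptor beads 10 ug/mL final, 20 min dark; AlphaScreen read.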
* = called active by the depositor; ? = inconclusive; / = not tested or not shown; [ ] = remark or other dose. Rows were chosen to be rich in hits. Some 11% of all compounds tested hit in one or more screens of this group. Calls come from the whole dose curve; as a rule, active = well fitted curve in the direction sought with a large enough effect; inconclusive = small, poorly fitted or top-dose-only effect, or another doubt; inactive = no such curve, though single readings can be large; an effect the other way counts as inactive or inconclusive. Potency is the fitted concentration of half-maximal effect.

SMILES	HP1b chromo inh	VDR inh	JMJD2A Tudor	G9a inh	PLK1 PBD block	BAZ2B inh
O=C(/C=C/c1ccc(N2CCCCC2)c([N+](=O)[O-])c1)c1ccc(S(=O)(=O)N2CCCC2)cc1	?	?	-22.1%	4.47µM*	-3.1%	?
CC(C)CN(CC(C)C)CC(O)Cn1cc(/C=C/C(=O)c2ccccc2)c2ccccc21 (stereo not given)	42.9%	14.6%	-11.1%	-3.8%[59 µM]	/	89.1µM*
CC(C)C[C@@H](CN)NC(=O)c1nc[nH]c1C(=O)N[C@@H](C)C(=O)CNC[C@H](C)NC(=O)c1nc[nH]c1C(=O)N[C@@H](CC(C)C)C(=O)O	51.3%	-23.3%	50.1µM*	/	?	/
COc1ccc(Cl)cc1C(=O)NCc1nc(-c2cccc(C)c2)no1	38.4%	6.3%	-8.0%	9.0%[59 µM]	/	4.1%
CCOC(=O)Cn1nnnc1CN(Cc1ccc(OC)cc1)Cc1cc2cc(C)cc(C)c2[nH]c1=O	25.4%	7.0%	-20.9%	22.4µM*	-7.8%	8.6%
COc1ccc(NS(=O)(=O)c2ccc(NC(=S)NCC3CCCO3)cc2)cc1 (stereo not given)	7.3%	-4.7%	-21.2%	-1.8%	-20.3%	6.5%
Cc1ccc2c(c1)C(=O)C(=O)N2CCCOc1ccccc1	?	-19.5%	56.2µM*	35.5µM*	-24.0%	50.1µM*
Cc1ccc(OCC(=O)Nc2ccc3c(c2)C(=O)NC3=O)cc1	22.6%	19.3%	?	/	-5.8%	-24.0%
N#Cc1cc2nc(O)c(O)nc2cc1[N+](=O)[O-]	-18.9%	-2.9%	79.4µM*	1.3%[59 µM]	-20.6%	6.0%
COc1ccc(NC(=S)NNC(=O)c2cccnc2)cc1OC	21.3%	-3.7%	-15.3%	44.7µM*	-8.8%	-14.5%
CCOc1ccccc1NC(=O)c1c(NC(=O)CCC(=O)O)sc2c1CCCCC2	-23.5%	?	44.7µM*	25.1µM*	?	?
CCN1C/C(=C/c2ccc(N3CCOCC3)cc2)C(=O)/C(=C/c2ccc(N3CCOCC3)cc2)C1	-8.2%	?	-29.7%	39.8µM*	-16.0%	?
Cn1ccnc1C(O)c1ccco1 (stereo not given)	-6.9%	1.0%	56.2µM*	?	-6.5%	4.2%
S=c1[nH]nc(-c2cccs2)n1/N=C/c1cn(-c2ccccc2)nc1-c1ccccc1	?	3.4%	?	11.8%[59 µM]	-17.1%	?
CC(OC(=O)c1ccc2c(=O)n3c(nc2c1)CCC3)C(N)=O (stereo not given)	-4.2%	-6.0%	?	2.6%	21.2µM*	-18.0%
CC(=O)Nc1ccc(S(=O)(=O)N[C@@H](C)C(=O)N2CCN(c3ccccn3)CC2)cc1	39.3%	?	11.3%	/	11.9µM*	/
CCOc1c(C)cc(S(=O)(=O)NCc2ccccn2)c(C)c1C	27.2%	-16.0%	?	/	-9.6%	12.8%
O=C(CCNC(=O)c1ccc(Cl)cc1)Nc1ccc(S(=O)(=O)N2CCCCC2)cc1	59.5%	12.0%	5.5%	-2.2%	-0.7%	16.1%
O=C(CN1CCN(Cc2ccccc2Cl)CC1)N/N=C/C=C/c1ccco1	4.0%	4.6%	-35.9%	?	-1.3%	-33.1%
COc1cccc(NC(=O)c2nnn(Cc3ccc(OC)c(Br)c3)c2N)c1	19.7%	5.3%	-27.3%	6.3%[59 µM]	/	0.1%
CCCN(CC(=O)Nc1ccccc1OC)C(=O)CCNC(=O)c1ccccc1OC	28.2%	-3.6%	-13.7%	12.1%[2.33 µM]	-11.5%	-6.7%
CCOc1ccccc1CNC(=O)C1CCN(c2nnc(C)c3c(C)n(-c4ccc(C)cc4)nc23)CC1	22.6%	16.7%	-17.9%	-43.3%	-3.6%	-26.0%
CC(=O)c1ccc(NC(=O)c2sc(-n3nc(C)c(Cc4ccc5c(c4)OCO5)c3C)nc2C)cc1	12.0%	16.5%	79.4µM*	-17.1%[59 µM]	/	-31.1%
Cc1ccc(C2C3=C(CC(C)(C)CC3=O)Nc3[nH]c(=S)[nH]c(=O)c32)cc1 (stereo not given)	28.7%	0.5%	89.1µM*	?	-21.8%	?
O=C(COC(=O)c1ccc2c(c1)OCO2)NC1CCCCC1	48.7%	-6.3%	-1.4%	/	-0.3%	/
CCCCC[C@H](O)/C=C/[C@H]1OC(=O)C[C@H](O)[C@@H]1C/C=C\CCCC(=O)O	/	1.6%	/	/	/	/
O=S(=O)(C(=CNc1ccccc1)S(=O)(=O)c1ccccc1)c1ccccc1	13.0%	-16.6%	-17.0%	7.2%[59 µM]	-4.2%	18.5%
Cc1ccc(S(=O)(=O)CCC(=O)N(CCCN2CCOCC2)c2nc3ccccc3s2)cc1	39.5%	0.9%	-5.5%	44.7µM*	-29.2%	-3.5%
CC(=O)c1c(C)[nH]c(C(=O)OCC(=O)Nc2cc(Cl)ccc2[N+](=O)[O-])c1C	14.8%	2.5%	-14.7%	50.1µM*	1.8%	?
